Test systems include HCT-15 colon; HT29 colon; SNB-75 CNS; SNB-19 CNS; U251 CNS; PC-3 prostate; SK-MEL-5 melanoma; UACC-62 melanoma; LOX IMVI melanoma; SK-MEL-28 melanoma.
Assay in all cases: NCI-60 one-dose screen, 48 h (100 = growth as untreated, 0 = no growth, -100 = all killed)
Holding throughout (settings): 10 µM unless noted

Structures are written as SMILES. Compounds without any hit were thinned out: in the full panel of roughly 83,000, 20% have a hit.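 48-hour exposure, single concentration, 96-well plates; percent growth endpoint where 0 means no net growth. Active: below 10.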 Unmarked numbers belong to inactive results. The source made the active and inactive calls.

With `CCOC(=O)C1C(=O)C=C(c2ccccc2)CC1c1sc(N(C)Cc2ccccc2)nc1Cl` (stereo not given), the growth is 94.3% in the assay with HCT-15 colon; 91.2% in the assay on HT29 colon; 89.1% in the assay on SNB-75 CNS; 89.7% in the assay with SNB-19 CNS; 92.7% with U251 CNS; 76.4% in the assay on PC-3 prostate. Further, the growth with SK-MEL-5 melanoma is 92.7%; with UACC-62 melanoma, 61.4%; in the assay with LOX IMVI melanoma, 88.2%; with SK-MEL-28 melanoma it was 109%.

For `OC(COCc1ccccc1)COCc1ccccc1`, the growth is 109% with HCT-15 colon; 106% with HT29 colon; 90.8% with SNB-75 CNS; 111% in the assay with SNB-19 CNS; 96.1% in the assay with U251 CNS; 111% with PC-3 prostate. Also, the growth was 111% in the assay on SK-MEL-5 melanoma, 103% with UACC-62 melanoma, 101% in the assay on LOX IMVI melanoma and 113% in the assay with SK-MEL-28 melanoma.

`CC1(C)OC2OC3C(CN)OC(c4ccccc4)OC3C2O1` (stereo not given): the growth was 125% in the assay on HCT-15 colon; 106% in the assay with HT29 colon; 92.4% in the assay with SNB-75 CNS; 110% in the assay on SNB-19 CNS; 104% with U251 CNS; 97.1% with PC-3 prostate. Besides, the growth in the assay with SK-MEL-5 melanoma was 106%; in the assay with UACC-62 melanoma it was 105%; in the assay with LOX IMVI melanoma, 97.9%; in the assay with SK-MEL-28 melanoma it was 114%.

Regarding `NC(N)=N/N=C/c1ccc(Cl)cc1`, the growth is 70.5% in the assay on HCT-15 colon; 35.9% in the assay on HT29 colon; 81.1% in the assay with SNB-75 CNS; 91.2% with SNB-19 CNS; 88.8% with U251 CNS; 84.8% with PC-3 prostate. Further, the growth with SK-MEL-5 melanoma is 74.5%; with UACC-62 melanoma, 78.8%; in the assay on LOX IMVI melanoma, 86.3%; in the assay with SK-MEL-28 melanoma, 93.5%.

Regarding `CC(C)C/C=C/C=C/C(=O)N[C@@H](CC(N)=O)C(=O)N[C@@H]1C(=O)N[C@H](c2ccc(O)cc2)C(=O)N[C@H](CCCN)C(=O)N[C@H]([C@@H](C)O)C(=O)N[C@H](c2ccc(O)cc2)C(=O)N[C@H](c2ccc(O)cc2)C(=O)N[C@H]([C@H](C)O)C(=O)N[C@H](Cc2ccccc2)C(=O)N[C@H](CCCN)C(=O)N[C@H](c2ccc(O[C@H]3O[C@@H](CO)[C@@H](O)[C@@H](O)[C@H]3O[C@@H]3O[C@H](CO)[C@H](O)[C@H](O)[C@@H]3O)cc2)C(=O)N[C@H]([C@H](C)O)C(=O)N[C@H](c2ccc(O)cc2)C(=O)NCC(=O)N[C@H](CC(C)C)C(=O)N[C@H](C)C(=O)N[C@H](c2ccc(O)c(Cl)c2)C(=O)O[C@@H]1C(N)=O`, the growth with HCT-15 colon was 70%; in the assay on HT29 colon it was 24.2%; in the assay on SNB-75 CNS it was 81.9%; in the assay with SNB-19 CNS, 21%; in the assay on U251 CNS it was -19% (active); in the assay with PC-3 prostate it was 83.3%. The growth in the assay with SK-MEL-5 melanoma is 26.2%; in the assay with UACC-62 melanoma, -4.24% (active); in the assay on LOX IMVI melanoma it was 36.8%; in the assay on SK-MEL-28 melanoma, 22.8%.

Take `O=C(/C=C/c1ccco1)c1ccccc1O`: the growth was 93.1% in the assay with HCT-15 colon; 112% in the assay with HT29 colon; 108% with SNB-75 CNS; 102% in the assay on SNB-19 CNS; 109% in the assay on U251 CNS; 95.9% with PC-3 prostate. In addition, the growth is 111% in the assay with SK-MEL-5 melanoma, 103% with UACC-62 melanoma, 95.2% in the assay on LOX IMVI melanoma and 111% in the assay on SK-MEL-28 melanoma.

For the compound `COc1ccc(-c2nc(SCCC(C)C)nc(Nc3ccc(C(=O)O)cc3)c2C#N)cc1`, the growth in the assay with HCT-15 colon was 60.6%; in the assay on HT29 colon it was 84%; with SNB-75 CNS, 92.2%; in the assay with SNB-19 CNS it was 88.8%; in the assay with U251 CNS it was 81.5%; in the assay with PC-3 prostate, 58.4%. Further, the growth was 73.9% in the assay on SK-MEL-5 melanoma, 86.8% in the assay with UACC-62 melanoma, 82.6% in the assay with LOX IMVI melanoma and 89.7% in the assay on SK-MEL-28 melanoma.

Consider `COc1ccc(-c2nc3c(c(-c4ccc(Cl)cc4)nn3-c3ccccc3)c(-c3ccc(O)cc3)c2C#N)cc1`, for which the growth in the assay on HCT-15 colon is 29.7%; in the assay on HT29 colon it was 23%; with SNB-75 CNS, 35.1%; in the assay on SNB-19 CNS it was 62.1%; in the assay on U251 CNS, 33.7%; in the assay with PC-3 prostate, 23.9%. Besides, the growth was 42.9% in the assay with SK-MEL-5 melanoma, 56.9% with UACC-62 melanoma, 12.4% with LOX IMVI melanoma and 59.2% with SK-MEL-28 melanoma.

With `COc1cc2ncnc(Nc3ccc(S(=O)(=O)Nc4nccs4)cc3)c2cc1OCCCN1CCOCC1`, the growth in the assay on HCT-15 colon was 104%; in the assay with HT29 colon, 106%; with SNB-75 CNS, 95.1%; in the assay with SNB-19 CNS, 104%; in the assay with U251 CNS, 100%; in the assay with PC-3 prostate, 99%. Further, the growth in the assay on SK-MEL-5 melanoma is 108%; in the assay with UACC-62 melanoma, 98.7%; with LOX IMVI melanoma it was 97.2%; in the assay on SK-MEL-28 melanoma, 109%.

Turning to `N/C(=N\OC(=O)c1ccccc1)C(C(=O)NOC(=O)c1ccccc1)C1CCCCC1` (stereo not given), the growth is 53.3% with HCT-15 colon; 96.7% in the assay with HT29 colon; 35.7% with SNB-75 CNS; 76% with SNB-19 CNS; -25% (active) in the assay on U251 CNS; 54.5% in the assay on PC-3 prostate. In addition, the growth in the assay on SK-MEL-5 melanoma was 74.3%; in the assay with UACC-62 melanoma, 56.6%; in the assay on LOX IMVI melanoma, -85.2% (active); in the assay on SK-MEL-28 melanoma, 93.3%.

As to `Fc1cc(-c2cnc3nonc3n2)c(Cl)cc1Cl`, the growth in the assay on HCT-15 colon was 51%; in the assay on HT29 colon, 87.9%; in the assay with SNB-75 CNS, 99.9%; in the assay with SNB-19 CNS, 90.4%; in the assay on U251 CNS it was 109%; in the assay with PC-3 prostate it was 85.3%. Moreover, the growth with SK-MEL-5 melanoma was 98.3%; in the assay with UACC-62 melanoma, 82.3%; in the assay on LOX IMVI melanoma, 101%; with SK-MEL-28 melanoma, 91.8%.

For the origin of these results see PubChem BioAssay (NCI).
